DUX4 txn inh: DUX4-mediated transcription inhibition; 0.8% of 37,000 active; 293T-iDUX4 ZSCAN4-Gaussia luciferase reporter, 24 h; stronger effect = lower value; activity change, negative = inhibition, % (no concentration beside the values);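 active means mean inhibition of at least 10% in the main channel, exceeding the control channel by a set limit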;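 further: 0% = median of neutral control wells and -100% = median of positive control wells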
Starred values were filed as active, the others as inactive; ! = not active in a repeat. This is one part of a sample in which hits are shown more often than they occur.

SMILES	DUX4 txn inh
CC(=O)N1CC(=O)N2[C@@H](CO)[C@H](c3ccc(C#Cc4cccnc4)cc3)[C@@H]2C1	4
O=C(C1CC1)N1CCCCN2[C@H](C1)[C@@H](c1ccc(C#CC3CCCC3)cc1)[C@@H]2CO	-24*
C[C@@H]1CN([C@H](C)CO)C(=O)c2c(c3ccccc3n2C)-c2ccccc2CO[C@H]1CN(C)C	4
COc1cccc(CN2C[C@@H]3N[C@H](C2)C3c2ccc(-c3ccccc3F)cc2)c1 (some centres not stated)	-19*!
CN(C)C(=O)c1ccc(-c2ccc(C3[C@@H]4CN(S(=O)(=O)Cc5ccccc5)C[C@H]3N4)cc2)cc1 (some centres not stated)	5
Cc1ccccc1-c1ccc([C@H]2[C@H]3CN(C(=O)Nc4cccc(F)c4)CCCCN3[C@H]2CO)cc1	-5
COCC(=O)N1CC(=O)N2[C@H](CO)[C@H](c3ccc(C#Cc4cccnc4)cc3)[C@H]2C1	-22*
CC=Cc1ccc2n(c1=O)C[C@H]1[C@H](CO)[C@@H](C(=O)NC3CCC3)N(CCC(F)(F)F)[C@@H]21 (mixture of isomers)	-6
C[C@@H]1CN([C@H](C)CO)C(=O)c2cc(C#CC(C)(C)O)cnc2O[C@H]1CN(C)C(=O)C1CCOCC1	-3
CC(=O)N1CC2(C1)[C@@H](c1ccc(-c3ccccc3C)cc1)[C@@H](CO)N2C(=O)CC1CC1	2
O=S(=O)(c1ccccc1)N1[C@@H]2CNC[C@H]1C2c1ccc(-c2cccnc2)cc1 (some centres not stated)	-11*!
N#C[C@@H]1[C@@H](c2ccccc2-c2ccccc2F)[C@@H](CO)N1C(=O)C1CCOCC1	14
C[C@@H](O)C#Cc1ccc([C@H]2[C@H]3CN(S(=O)(=O)c4ccccc4)CCCCN3[C@H]2CO)cc1	2
C[C@H]1CN([C@@H](C)CO)C(=O)c2ccccc2-c2ccccc2CO[C@@H]1CN(C)Cc1cccc(C(F)(F)F)c1	-37*
N#C[C@H]1[C@@H](c2ccc(C3=CCCC3)cc2)[C@H](CO)N1C(=O)NC1CCCCC1	-3
CC(=O)N1CC[C@@H]2[C@H]1c1cc(-c3cccc(F)c3)ccc1N[C@@H]2CO	22
C/C=C/c1ccc([C@@H]2[C@@H](CO)N3CCCCN(S(=O)(=O)c4cccc(C)c4)C[C@H]23)cc1	-17*
CN1C(=O)c2cc(NC(=O)c3cccc(F)c3)ccc2OC[C@H]2O[C@@H](CC(=O)NC3CCC3)CC[C@@H]21	-1
O=C(c1ccncc1)N1CC2(C1)[C@H](c1ccccc1)[C@H](CO)N2CC1CCCC1	-5
COc1ccccc1C#Cc1ccc([C@H]2[C@H](CO)N3CCCCN(CCC(F)(F)F)C[C@@H]23)cc1	-61*
CCCC(=O)Nc1ccc2c(c1)C(=O)N(C)[C@@H]1CC[C@H](CC(=O)NCCc3ccncc3)O[C@H]1CO2	-3
C/C=C/c1ccc(C2[C@H]3CNC[C@@H]2N3Cc2ccc3c(c2)OCO3)cc1 (some centres not stated)	9
CCCNC(=O)N1C[C@@H](C)[C@H](OC)CN(C)C(=O)c2cc(NS(=O)(=O)CC(F)(F)F)ccc2OC[C@@H]1C	-5
CC(C)C(=O)Nc1ccc2c(c1)C(=O)N(C)[C@H]1CC[C@H](CC(=O)NC3CCCC3)O[C@H]1CO2	-1
CO[C@H]1CN(C)C(=O)c2cc(NC(=O)Nc3cccc(Cl)c3)ccc2OC[C@@H](C)N(C(=O)Nc2c(C)noc2C)C[C@@H]1C	3
SMILES	DUX4 txn inh
O=C(NCC1CCCCC1)[C@@H]1[C@@H](CO)[C@@H]2Cn3c(ccc(C4=CCCCC4)c3=O)[C@H]1N2	-6
C[C@H](CO)N1C[C@H](C)[C@H](CN(C)Cc2ccc3c(c2)OCO3)OCc2ccccc2-c2ccccc2C1=O	-6
O=C1N[C@@H](Cc2ccccc2)COCc2cn(nn2)CC[C@@H]1Cc1ccc(-c2ccccc2)cc1	-1
CN1CCCCN2[C@H](C1)[C@H](c1ccc(C#Cc3ccccc3F)cc1)[C@@H]2CO	-6
CC(=O)N(C)C[C@@H]1OCc2ccccc2-c2c(n(C)c3ccccc23)C(=O)N([C@H](C)CO)C[C@@H]1C	19
COc1cccc(-c2ccc([C@@H]3[C@H]4CN(Cc5cncnc5)CCCCN4[C@H]3CO)cc2)c1	13
C[C@H](CO)N1C[C@H](C)[C@@H](CN(C)Cc2ccncc2)OCc2ccccc2-c2c(n(C)c3ccccc23)C1=O	11
COc1ccc2c3c([nH]c2c1)[C@@H](CO)N(Cc1ccccc1F)CC31CN(C(=O)C2CCOCC2)C1	-5
CN1c2ccc(-c3ccccc3)cc2[C@H]2[C@H](CCN2C(=O)Cc2ccccn2)[C@@H]1CO	18
O=C(c1ccccc1F)N1CC[C@@H]2[C@@H](CO)Nc3ccc(C#Cc4ccccc4F)cc3[C@@H]21	-3
O=C(C1CCC1)N1CC2(C1)[C@H](c1ccccc1)[C@H](CO)N2Cc1ccccc1F	-7
COc1ccccc1C#Cc1ccc2c(c1)[C@@H]1NCC[C@@H]1[C@H](CO)N2	-23*
COc1ccc(NC(=O)N(C)C[C@H]2OCCCC[C@H](C)Oc3ccc(NC(=O)CCCN(C)C)cc3C(=O)N([C@H](C)CO)C[C@@H]2C)cc1	3
CO[C@H]1CN(C)C(=O)c2ccc(NS(=O)(=O)c3ccccc3C)cc2OC[C@H](C)N(C)C[C@@H]1C	3
CCCC#Cc1ccc([C@H]2[C@H]3CN(S(=O)(=O)Cc4ccccc4)CCCCN3[C@H]2CO)cc1	11
O=C(c1ccccn1)N1CC2(C1)[C@H](c1ccccc1)[C@@H](CO)N2Cc1ccccc1	-1
CN(C)CC(=O)N1[C@H](CO)[C@@H](c2ccccc2)C12CN(C(=O)c1ccccc1)C2	9
CO[C@H]1CC[C@@H]2CCN(C)C(=O)[C@@H](C)[C@H](OC)CN(C)C(=O)c3cc(C#N)ccc3OC[C@@H]1O2	-1
O=C(Nc1ccc(F)cc1)N1C[C@@H]2N[C@H](C1)C2c1ccc(-c2cccnc2)cc1 (some centres not stated)	-37*!
COc1ccccc1C#Cc1ccc2c(c1)[C@@H]1[C@@H](CCN1C(=O)c1cccc(F)c1)[C@H](CO)N2	-6
COc1ccccc1-c1ccc(C2[C@@H]3CN(Cc4nccs4)C[C@H]2N3)cc1 (some centres not stated)	-43*
COc1ccc2c3c(n(C)c2c1)[C@H](CO)N(C(C)=O)CC31CCN(C(=O)Nc2ccc(F)cc2)CC1	-9
CN(C)CC(=O)Nc1ccc2c(c1)[C@@H]1C[C@@H](CC(=O)NCc3ccc(-c4ccccc4)cc3)O[C@H](CO)[C@@H]1O2	-5
OC[C@H]1[C@H](c2ccc(C#Cc3cccnc3)cc2)[C@@H]2CN(Cc3ccccc3F)CCCCN12	-38*
O=C(C[C@@H]1C[C@@H]2c3cc(NC(=O)CC4CC4)ccc3O[C@@H]2[C@@H](CO)O1)NCc1cc(F)ccc1F	2
COc1ccccc1C#Cc1ccc2c(c1)[C@@H]1[C@@H](CCN1C(=O)c1ccncc1)[C@@H](CO)N2	-9
O=C(Cc1ccccc1)N1CC(=O)N2[C@H](C1)[C@@H](c1ccc(Br)cc1)[C@@H]2CO	0
COc1ccc(NC(=O)Nc2ccc3c(c2)[C@H]2C[C@@H](CC(=O)N[C@@H](C)c4ccccc4)O[C@H](CO)[C@H]2O3)cc1	1
COc1ccc2c3c([nH]c2c1)[C@H](CO)N(C(=O)C1CCOCC1)CC31CCN(Cc2nccs2)CC1	20
C[C@@H]1CN([C@H](C)CO)C(=O)c2cc(C#CC3(O)CCCC3)cnc2O[C@H]1CN(C)Cc1ccccc1	3
